We go through 155 variants from a collection of fitness landscapes (doi:10.1126/science.1257360).

In all, about 140,000 sequences were measured (“enrichment ratio after two sorts for PhoP signalling”: median about 0, highest 2% from about 11 on). Many of the other results were omitted from the sample, so the highest values are more common in it than they were.

Sequences and labels used below:
B1: PhoQ; a variant is named by its letters at X, in order, P23837 (parent)
chain: MKKLLRLFFPLSLRVRFLLATAAVVLVLSLAYGMVALIGYSVSFDKTTFRLLRGESNLFYTLAKWENNKLHVELPENIDKQSPTMTLIYDENGQLLWAQRDVPWLMKMIQPDWLKSNGFHEIEADVNDTSLLLSGDHSIQQQLQEVREDDDDAEMTHSVAVNVYPATSRMPKLTIVVVDTIPVELKSSYMVWSWFIYVLSANLLLVIPLLWVAAWWSLRPIEALAKEVRELEEHNRELLNPATTRELTSLVRNLNRLLKSERERYDKYRTTLTDLTHSLKTPLXXLQXXLRSLRSEKMSVSDAEPVMLEQISRISQQIGYYLHRASMRGGTLLSRELHPVAPLLDNLTSALNKVYQRKGVNISLDISPEISFVGEQNDFVEVMGNVLDNACKYCLEFVEISARQTDEHLYIVVEDDGPGIPLSKREVIFDRGQRVDTLRPGQGVGLAVAREITEQYEGKIVAGESMLGGARMEVIFGRQHSAPKDE

The variants in this assay derive from B1. Description: enrichment ratio after two sorts for PhoP signalling (ratio (wild type AVST 3.29)); higher = more functional. Conditions: with PhoP (E. coli).
MASY: the enrichment ratio is at most 0.25.
In the case of PWSE it was at most 0.25.
ECDR: the enrichment ratio was at most 0.25.
As for AKEC, the enrichment ratio was at most 0.25.
In the case of PVAT it was at most 0.25; in that of NGSV, at most 0.25; in that of GISV, 11.2.
As for NISV, the enrichment ratio turned out to be 3.96.
In the case of GIMV, the enrichment ratio was determined as 2.38.
For YHSV, the enrichment ratio is at most 0.25.
For the variant MGSV, the enrichment ratio worked out at 15.6.
In the case of GGSV it was 23.9.
On to MGWR, for which the enrichment ratio is at most 0.25.
In the case of TGSV, the enrichment ratio came out at 17.2.
As for RGSV, the enrichment ratio is at most 0.25.
In the case of MGSK, the enrichment ratio is at most 0.25.
In the case of GNSV it was 8.29; in that of YIFP, at most 0.25; in that of IYDW, at most 0.25.
With LKWY, the enrichment ratio was at most 0.25.
In the case of FTWQ, the enrichment ratio is at most 0.25.
In the case of GEMS it was 4.64.
In the case of GEMI it was 84.
For the variant GAMI, the enrichment ratio worked out at 18.9.
Turning to GEMD, the enrichment ratio is at most 0.25.
GAMV: the enrichment ratio was at most 0.25.
GANW: the enrichment ratio was at most 0.25.
In the case of HTQK it was at most 0.25; in that of QEKV, at most 0.25; in that of MKDS, at most 0.25.
For the variant VMDC, the enrichment ratio was at most 0.25.
As for HYLA, the enrichment ratio is at most 0.25.
Take SGKR: the enrichment ratio is at most 0.25.
Take TSAI: the enrichment ratio turned out to be 16.9.
In the case of RGAI it was at most 0.25; in that of SHAI, at most 0.25.
In the case of NHAI, the enrichment ratio is at most 0.25.
Regarding NSAI, the enrichment ratio was 0.375.
For the variant TGAI, the enrichment ratio came to 12.3.
With CFAI, the enrichment ratio is at most 0.25.
On to SGAT, for which the enrichment ratio worked out at 5.6.
Regarding THAI, the enrichment ratio worked out at 14.8.
In the case of SGAI it was 12.3; in that of KSAI, at most 0.25.
Turning to HRPD, the enrichment ratio is at most 0.25.
For the variant FYDW, the enrichment ratio was at most 0.25.
In the case of TKHK, the enrichment ratio was at most 0.25.
AFWS: the enrichment ratio is at most 0.25.
Turning to EVSQ, the enrichment ratio is at most 0.25.
With SCCW, the enrichment ratio turned out to be 5.25.
For TARR, the enrichment ratio amounted to 0.314.
In the case of PTWW, the enrichment ratio was at most 0.25.
In the case of TDAI it was 13.6.
In the case of ADAI, the enrichment ratio was 4.82.
In the case of KDAI it was at most 0.25.
In the case of GQTM, the enrichment ratio was at most 0.25.
NQSC: the enrichment ratio was at most 0.25.
In the case of TQFC it was 8.5; in that of FQTM, at most 0.25.
For TQTA, the enrichment ratio was determined as 5.01.
Turning to TQTM, the enrichment ratio is 22.5.
For the variant TQSC, the enrichment ratio turned out to be 15.3.
In the case of TQTC, the enrichment ratio turned out to be 18.9.
For TQTK, the enrichment ratio was at most 0.25.
In the case of FPER it was at most 0.25.
For LWDG, the enrichment ratio was at most 0.25.
AMGV: the enrichment ratio was at most 0.25.
In the case of AEHV it was at most 0.25.
As to AGGV, the enrichment ratio came out at 11.4.
In the case of AIGV, the enrichment ratio is at most 0.25.
For the variant AHGV, the enrichment ratio was at most 0.25.
In the case of AEGV it was 17.5; in that of VYHA, at most 0.25.
Turning to ALVG, the enrichment ratio was determined as 1.71.
In the case of HEES it was at most 0.25; in that of LAFL, 2.72; in that of AFDH, at most 0.25.
In the case of ACTI it was 5.16; in that of ACIM, 30.7.
For the variant ACGM, the enrichment ratio is at most 0.25.
For ACVN, the enrichment ratio worked out at 31.5.
As to ACPN, the enrichment ratio is at most 0.25.
For the variant ALVN, the enrichment ratio was 13.7.
In the case of ACWM it was at most 0.25.
With ACTC, the enrichment ratio stood at 4.29.
Consider ACTM, for which the enrichment ratio is 11.9.
Take ACNL: the enrichment ratio was at most 0.25.
For the variant ALNL, the enrichment ratio came out at 1.07.
In the case of ALQN it was at most 0.25.
Take NDFR: the enrichment ratio stood at 2.54.
FPHA: the enrichment ratio was at most 0.25.
In the case of HDNY it was at most 0.25; in that of QCKR, at most 0.25; in that of LDKY, at most 0.25.
Turning to YWPF, the enrichment ratio is at most 0.25.
As for DPVE, the enrichment ratio is at most 0.25.
In the case of NGRY, the enrichment ratio was at most 0.25.
In the case of ACAV, the enrichment ratio was 3.32.
Take ACAE: the enrichment ratio was found to be 15.5.
In the case of ATVN it was 19.4.
With ACAK, the enrichment ratio is 0.412.
For the variant YTVN, the enrichment ratio was at most 0.25.
As to ATPN, the enrichment ratio was at most 0.25.
With ACAN, the enrichment ratio was 15.5.
Consider KCAE, for which the enrichment ratio was at most 0.25.
In the case of ACAM it was 30.7; in that of ACAT, 0.287; in that of ACRM, at most 0.25.
Turning to ACQN, the enrichment ratio was at most 0.25.
On to CLIL, for which the enrichment ratio is at most 0.25.
For the variant RMFK, the enrichment ratio is at most 0.25.
In the case of PFPY it was at most 0.25; in that of RDQR, at most 0.25; in that of IEIS, at most 0.25.
In the case of IVGI, the enrichment ratio was at most 0.25.
Take EILP: the enrichment ratio is at most 0.25.
Take ACVM: the enrichment ratio stood at 12.1.
Take ACPM: the enrichment ratio is 0.39.
On to ACNM, for which the enrichment ratio is at most 0.25.
Take PFDF: the enrichment ratio was at most 0.25.
For the variant AKVQ, the enrichment ratio came to 2.82.
As to TKVA, the enrichment ratio came to 18.4.
In the case of TKVQ it was 11.7; in that of TKVH, 12.3.
Regarding HKVH, the enrichment ratio was at most 0.25.
With KKVQ, the enrichment ratio was at most 0.25.
As to TKVI, the enrichment ratio is 30.1.
MKVH: the enrichment ratio was at most 0.25.
As for HKVI, the enrichment ratio was at most 0.25.
In the case of TKVK it was at most 0.25; in that of AKVI, 5.34; in that of TKVG, 1.43.
In the case of RIDW, the enrichment ratio is at most 0.25.
SRWP: the enrichment ratio was at most 0.25.
Regarding PCHL, the enrichment ratio is at most 0.25.
For the variant IMSS, the enrichment ratio is at most 0.25.
In the case of RNRM it was at most 0.25; in that of QWVH, at most 0.25.
For AEDM, the enrichment ratio was at most 0.25.
As to YQHC, the enrichment ratio is at most 0.25.
On to MEMA, for which the enrichment ratio is at most 0.25.
Consider MKVM, for which the enrichment ratio is at most 0.25.
For the variant AKVM, the enrichment ratio is at most 0.25.
Take AKVV: the enrichment ratio was 11.
As for TKMA, the enrichment ratio stood at 20.5.
With HKMA, the enrichment ratio is at most 0.25.
For HKVV, the enrichment ratio is at most 0.25.
Consider TKVM, for which the enrichment ratio was determined as 36.7.
With TKVV, the enrichment ratio amounted to 16.7.
In the case of TEIA it was 5.22; in that of RVAC, at most 0.25.
In the case of LPRF, the enrichment ratio was at most 0.25.
VFWD: the enrichment ratio was at most 0.25.
As for DAPE, the enrichment ratio is at most 0.25.
For QDDV, the enrichment ratio is at most 0.25.
